# Data as given in PubChem BioAssay (NCI).
# About 83,000 compounds went through this panel and 20% of them were active in at least one assay; those are over-represented in the sample as a whole.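 Results are percent growth after 48 hours of single-concentration exposure. 100 means growth as in untreated cells, lower positive values show inhibition; negative values down to -100 show cell death.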 Unmarked numbers belong to inactive results. Calls of active or inactive are those of the source. Rule for the calls: active = growth percent below 10; inactive = the rest.
# System: MDA-MB-468 breast
# Assay: NCI-60 one-dose screen, 48 h (100 = growth as untreated, 0 = no growth, -100 = all killed)
# Conditions: 10 µM unless noted
row,SMILES,growth
1,CCC(CC)N1C(=O)/C(=c2\sc3n(c2=O)NC2C(N=3)N(CC)C(=O)N2CC)c2ccccc21 (stereo not given),79.9%
2,Cc1cnc(N)nc1OCC(C)(C)CNC(=O)c1cccc(-c2ccc(S(=O)(=O)Nc3ccc4c(c3)N(C(=O)C3CC3)CCC4)cc2)c1,22.6%
3,C(/C=C/c1ccccc1)=Nc1ccc(CCc2ccc(N=C/C=C/c3ccccc3)cc2)cc1,83.3%
4,C=C1C(=O)O[C@H]2[C@H]1CC/C(CNC(=O)/C=C/c1ccc(Cl)cc1Cl)=C\CC[C@@]1(C)O[C@@H]21,-89.2% (active)
5,O=c1[nH]nc(SC2CCCCC2)c(=O)[nH]1,116%
6,Fc1ccc(Cn2cc(CSc3nc4ccccc4o3)nn2)cc1,109%
7,CC(C)(C)OC(=O)c1ccc(NCc2cc(O)ccc2O)cc1,-17.6% (active)
8,COc1ccc(-c2[nH]ncc2-c2cc3c(c(OC)c2)OCC(=O)N3)cc1,-6.47% (active)
9,c1ccc2c(c1)oc1cc3sccc3nc12,102%
10,C=C1CC[C@@H]2[C@@](C)(CCC[C@]2(C)C(=O)O)[C@@H]1CC[C@H](CO)CCO,108%
11,N#Cc1cncc(-c2ccc3ncnc(Nc4cccc(Cl)c4)c3c2)c1,9.34% (active)
12,FC(F)(F)c1cccc(CNC2CCN(CCc3ccccc3)CC2)c1,87.2%
13,CC(=O)/C(=C\c1ccc(Cl)cc1)c1ccccc1,0.454% (active)
14,CCCCCc1ccc(S(=O)(=O)Nc2cc(-c3csc(NC(=O)CN4CCN(C)CC4)n3)ccc2OC)cc1,35.2%
15,O=S1(=O)N(Cc2ccccc2)[C@@H](Cc2ccccc2)C2O[C@H]2[C@H](Cc2ccccc2)N1Cc1ccccc1 (stereo not given in full),6.52% (active)
16,O=C(O)C(c1ccccc1)C(O)c1ccccc1 (stereo not given),101%
17,Cn1cccc1/C=C1\C(=O)Nc2ccccc21,-1.95% (active)
18,CCc1nc2c(=O)[nH]cnc2o1,90.8%
19,COc1cc2cc(Oc3ccc(NC(=O)Nc4cc(C(F)(F)F)cc(C(F)(F)F)c4)cc3)c(C)nc2cc1OCCN1CCCCC1,-78.6% (active)
20,O=C(N/N=C\c1ccccc1O)C1CC1,102%

row,SMILES,growth
1,CCCCCCCC(=O)Nc1nc2[nH]c(CN3CCN(Cc4cccc(I)c4)CC3)c(CN3CCN(Cc4cccc(I)c4)CC3)c2c(=O)[nH]1,-85.6% (active)
2,N#Cc1ccc(NC(=O)Nc2ccc(Oc3ccc(NC(=O)Nc4ccc(C#N)cc4)cc3)cc2)cc1,26%
3,COc1cccc(C2C(C#N)=C(N)Oc3cc(N)ccc32)c1 (stereo not given),-22.2% (active)
4,CCN(CC)S(=O)(=O)c1ccc(S(=O)(=O)N2CCC[C@@H](C(=O)N3CCN(C(=O)OC(C)(C)C)CC3)C2)cc1,15.6%
5,COc1cc(-c2nn(-c3ccc(NC(=O)NCCNS(=O)(=O)c4ccc(F)cc4)cc3)cc2-c2ccncc2)ccc1Cl,-27% (active)
6,CN1CCN(c2nc(-c3cnc4ccccc4n3)cc3ccccc23)CC1,9.21% (active)
7,CC(=O)CC(=O)N(C)C,96.8%
8,CN1CCN(Cc2ccc(C(=O)Nc3cncc(C#Cc4cnc(N)c5ccccc45)c3)cc2C(F)(F)F)CC1,-61.9% (active)
9,C=CCNc1nnc(C)s1,104%
10,CCOC(=O)C1=C(C)Nc2nnc(Nc3ccccc3)n2C1c1ccccc1 (stereo not given),68.4%
11,COc1ccc2c(/C=C3/C(=O)NC(=S)NC3C)cc(=O)oc2c1 (stereo not given),90.4%
12,CC(=[N-])N1CCC[C@@H](Nc2c3ccccc3nc3ccccc23)C1.[Cl][Pt].[NH-]CCC[NH-],-10.4% (active)
13,O=C(/C=C/c1ccc(Cl)cc1)c1ccc(NC(=O)N2CCN(c3cc4c(cc3F)c(=O)c(C(=O)O)cn4C3CC3)CC2)cc1,96.6%
14,COc1cc2nc3cc([N+](=O)[O-])ccc3c(NCCCNCCO)c2cc1OC,-49.4% (active)
15,CNC(=O)c1cc(Oc2ccc3c(c2)sc2nc(-c4ccc(NC(C)=O)cc4)cn23)ccn1,86.3%
16,O=C(NCCN1CCC(O)CC1)c1cc2c(o1)C(=O)c1ccccc1C2=O,-85.8% (active)
17,COc1ccc(C(=O)N/N=C/c2ccc(O)cc2O)cc1Nc1ccnc(C(F)(F)F)c1,29.2%
18,COc1cc(Nc2ncc3c(n2)-c2ccc(Cl)cc2C(c2c(F)cccc2OC)=NC3)ccc1C(=O)O,61.9%
19,CCCCC1COc2cccc3c(SCC(=O)N(C)c4cccc5ccccc45)cc[n+]1c23 (stereo not given),92.2%
20,COc1ccc(C2C=C(c3ccc(Cl)cc3)N=C3SC=CN32)c(Br)c1 (stereo not given),61%
